Hits are enriched below; roughly 1.2% of the tested compounds scored in any of these assays.
N-glyco inh – N-linked glycosylation inhibition | D54 ERlucT glycosylation luciferase reporter, 24 h; percent of 100 nM tunicamycin response | reporter increase, % at 12.5 µM | actives 0.23% (n = 360,000) | AID 588692;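 active = mean luciferase reporter signal, scaled so untreated is 0 and the glycosylation-blocking control 100, at or above a set limit in every replicate; inconclusive = mean reaches the limit but not every replicate does; inactive = mean below the limit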;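 note: luciferase carries N-glycosylation sites so blocking glycosylation raises the light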
RAD52 anneal inh – blocks human RAD52 DNA annealing; inhibition, % at 18.7 µM; P43351; actives 0.46% (n = 360,000); recombinant RAD52 DNA annealing, FRET fluorescence;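 active = every replicate showing at least 50% inhibition; inconclusive = mean inhibition at least 50% but not in every replicate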
Target sequence (P43351 whole entry, looked up): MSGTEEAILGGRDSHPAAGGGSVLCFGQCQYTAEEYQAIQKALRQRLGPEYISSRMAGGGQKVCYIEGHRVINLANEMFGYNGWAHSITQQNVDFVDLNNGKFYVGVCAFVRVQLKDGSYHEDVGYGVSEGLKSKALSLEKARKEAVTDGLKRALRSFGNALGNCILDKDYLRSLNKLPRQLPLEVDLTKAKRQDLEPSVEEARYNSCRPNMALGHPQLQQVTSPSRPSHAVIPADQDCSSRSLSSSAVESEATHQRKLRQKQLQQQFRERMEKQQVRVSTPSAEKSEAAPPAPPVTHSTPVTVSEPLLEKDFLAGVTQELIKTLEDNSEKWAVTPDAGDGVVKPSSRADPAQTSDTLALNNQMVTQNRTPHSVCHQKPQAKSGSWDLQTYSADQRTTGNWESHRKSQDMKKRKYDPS
AF4-AF9 inh – inhibitors of human MLL-AF4/AF9 interaction. AID 651704. AlphaScreen, biotin-AF4 peptide binding to FLAG-AF9. P42568. actives 0.47% (n = 350,000). inhibition, % at 10 µM;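 active = every replicate reaching a set inhibition limit, whatever the replicate mean, cut at about 25% in these data; inconclusive = mean inhibition reaches that limit but some replicates miss it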
Casp6 inh – inhibitors of human caspase-6. purified caspase-6, Z-VEID-R110 cleavage fluorescence. actives 0.53% (n = 350,000). P55212. inhibition, % at 12.5 µM;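 active = mean inhibition across replicates at least about 35%, with every replicate also reaching that limit, limit read from the data; inconclusive = only one of the two criteria met; inactive = neither criterion met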
RAD54 inh – inhibitors of human RAD54 branch migration; inhibition, % at 10.4 µM; RAD54 Holliday junction branch migration, FAM/BHQ fluorescence; actives 0.14% (n = 360,000); Q92698;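 active = mean normalized replicate activity at least 40 and at least half of replicates scoring 40 or more; inconclusive = only one of the two criteria met; inactive = mean below 40 and under half of replicates reaching 40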;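 note: inhibitors cause a drop in the FAM fluorescence signal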
Hits are given with their value; n = inactive; u = inconclusive; x = no result given.

SMILES	N-glyco inh	RAD52 anneal inh	AF4-AF9 inh	Casp6 inh	RAD54 inh
C=CC(=O)Nc1cccc(Oc2ccnc3[nH]ccc23)c1	n	x	x	x	n
CCCCCC(=O)Nc1cc(S(=O)(=O)N2CCCCC2)ccc1N1CCCCC1	n	n	n	n	n
Cc1ccccc1NC(=O)C1CCCN(S(=O)(=O)c2cnc[nH]2)C1 (centres undefined)	n	n	n	91	n
Cc1noc(C)c1S(=O)(=O)Nc1ccc2c(c1)CC(=O)N([C@@H](C)CO)C[C@H](C)[C@@H](CN(C)C(=O)Nc1cccc3ccccc13)O2	x	n	n	n	n
CC=Cc1ccc2n(c1=O)C[C@H]1[C@H](CO)[C@@H](C(=O)NCCC)N(CC3CCCC3)[C@@H]21 (mixture of isomers)	x	99.1	n	n	n
C[C@H](CO)N1C[C@H](C)[C@@H](CN(C)Cc2ccc(C(=O)Nc3ccccc3N)cc2)Oc2ccc(NC(=O)Cc3cn(C)c4ccccc34)cc2CC1=O	x	61	n	n	n
N#Cc1ccc(-c2ccc([C@@H]3[C@@H]4CN(S(=O)(=O)c5ccc(-c6ccccc6)cc5)C[C@H]3N4)cc2)cc1	x	79	n	n	x
COCC(=O)N1CC2(C1)[C@@H](c1ccccc1)[C@H](CO)N2C(=O)c1cccnc1	x	n	n	n	x
CCOCCCNC(=O)c1cc2c(=O)n(CC)c3ccccc3c2s1	41	n	n	n	n
Cc1cc(NCCCN2CCOCC2)n2c(nc3ccccc32)c1C#N	n	x	x	x	53
CC(=O)OCC1=C(C(=O)O)N2C(=O)C(NC(=O)c3ccc(COc4ccc(Cl)cc4)o3)C2SC1 (centres undefined)	n	n	n	59.8	x
COc1ccc(CN(C)C[C@@H]2OCCCC[C@H](C)Oc3ccc(NS(=O)(=O)c4ccc(OC)cc4)cc3C(=O)N([C@H](C)CO)C[C@H]2C)cc1	x	x	x	x	n
O=C1C=C(Nc2ccccc2C(=O)O)c2ccccc2C1=O	n	n	n	89	n
COc1ccc(-c2ccc3c(c2)[C@@H]2[C@@H](CCN2C(=O)C2CCCCC2)[C@@H](CO)N3C)cc1	x	n	n	n	n
CNC[C@H]1Oc2cc(C#Cc3ccccn3)ccc2S(=O)(=O)N([C@@H](C)CO)C[C@@H]1C	x	n	n	n	n
Cc1cc(C)n2c(Nc3ccc4c(c3)OCCO4)c(-c3ccccn3)nc2n1	x	n	n	n	x
COc1ccc(NC(=O)Nc2ccc3c(c2)C(=O)N([C@@H](C)CO)C[C@H](C)[C@H](CN(C)Cc2ccccc2)OCCCC[C@@H](C)O3)cc1	x	60.3	n	n	n
COc1ccc(C(=O)Nc2cccnc2Cl)cc1OC	n	n	n	n	n
Cc1noc(C)c1NC(=O)N(C)C[C@@H]1Oc2cc(C#CCC3CCCC3)ccc2S(=O)(=O)N([C@H](C)CO)C[C@H]1C	x	n	u	n	n
CN(C)c1ccc(C=c2c3cc([N+](=O)[O-])ccc3n3c2cc(-c2ccccc2)[n+]3C)cc1	n	100	55	n	x
Cc1nc2c3cc(F)ccc3n(CCN3CCCCC3)c2s1	32	n	n	n	n
Cc1ccc(NC(=O)c2noc3c2CCC3)cc1C	n	n	n	54	x
O=C(Nc1ccc(F)cc1)N1[C@@H]2CNC[C@H]1C2c1ccc(-c2ccc(F)cc2)cc1 (some centres undefined)	x	51	n	n	x
Cc1cccc2c1NC(=O)C2=O	n	n	n	n	n
CCC1=NN(C(=O)c2ccc(Cl)cc2)C(O)(c2ccccc2)C1 (centres undefined)	n	n	n	n	n
CN(C)CCNS(=O)(=O)c1ccc(N2CCN(c3ccc(F)cc3)CC2)c([N+](=O)[O-])c1	n	n	28	n	x
NS(=O)(=O)c1ccc(NC(=O)c2cccc3cc4ccccc4nc23)cc1	62	n	n	n	x
CC(=O)Nc1ccc(/C=N/NC(=O)c2cc(-c3ccco3)nc3ccccc23)cc1	n	n	n	n	n
